HT1080 IDH1KD tx = toxicity to HT-1080 IDH1 knockdown cells (counter line); HT-1080 IDH1 knockdown viability, ATP luminescence, 48 h; 2% of 360,000 active; Potency, µM (series often up to 46.1 µM), without a hit: at the top dose activity, negative = toxicity, usual class: cytotoxic;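 further: 0% = DMSO wells and -100% = cell-free medium wells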
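Luminescent ATP read-out (CellTiter-Glo, 10 min at room temperature) after 48 h compound exposure at 37 °C gave viability of IDH1-knockdown HT-1080 cells. Activity was normalised to DMSO and cell-free wells, then fitted as concentration-response curves.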
KB-V1 MDR tox = KB-V1 MDR subline cytotoxicity; AID 1347076; KB-V1 MDR cells viability, CellTiter-Glo, 72 h; 3.4% of 400,000 active; Potency, µM (series often up to 46.1 µM), usual class: cytotoxic; further: on the % scale 0 is the no-effect control and ±100 the full control effect; nearly all actives have a fitted effect of over 60% in size
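Drug-selected KB-V1 cells, grown in DMEM lacking phenol red with 10% FBS, receive compound titrations; after three days at 37 degrees C, surviving cell ATP is quantified by CellTiter-Glo luminescence and responses normalized and curve-fitted.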
KB-3-1 tox = kills parental KB-3-1 adenocarcinoma cells | KB-3-1 viability, CellTiter-Glo ATP luminescence, 72 h | Potency, µM (doses to about 46.1 µM), hits mostly cytotoxic | 1.4% of 400,000 active; further: on the % scale 0 is the no-effect control and ±100 the full control effect; nearly all actives have a fitted effect of over 60% in size
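Multi-concentration cytotoxicity screen in KB-3-1 cells grown in DMEM lacking phenol red with 10% FBS. After 72 h at 37 °C with compound, ATP-dependent luminescence was recorded.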
TGFb SMAD3 inh = blocks TGF-b signaling; HepG2 CAGA-GFP TGF-b/SMAD3 reporter, GFP fluorescence, 18 h; TGF-beta stimulated, 500 pg/mL final; Potency, µM (titrated, usually from 46.1 µM), without a hit: top-dose activity, negative = inhibition, most hits filed as inhibitors; 1.2% of 410,000 active; AID 588855; further: on the % scale 0 is the no-effect control and ±100 the full control effect; nearly all actives have a fitted effect of over 65% in size
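Read-out: total well GFP (ex488/em500-530) summed from mean per-cell fluorescence. Cells: HEPG2 CAGA-GFP, 1% FBS DMEM, 18 h at 37 degrees C with 500 pg/mL final TGF-beta. Unstimulated wells served as the full-inhibition control; stimulated DMSO wells = 0%.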
HT1080NT lethal = kills 2HG-producing HT-1080-NT fibrosarcoma cells; HT-1080-NT fibrosarcoma viability, CellTiter-Glo ATP luminescence, 48 h; Potency, µM (series often up to 46.1 µM), for inactives: at the highest dose activity, negative = less viability, usual class: cytotoxic; AID 686970; 1.6% of 360,000 active;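 further: NT is the 2HG producing partner of a matched IDH1 knockdown line; 0% = DMSO-treated cells and -100% = media-only wells without cells; nearly all actives have a fitted effect of over 55% in size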
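Toxicity toward the 2HG-producing NT line was scored as %Activity, normalised to DMSO and no-cell wells, from CellTiter-Glo luminescence after 48 hours' treatment.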
HepG2 tox = kills HepG2 cells in TGF-b inhibitor counter-screen. HepG2 CAGA-GFP viability, ATP luminescence, 18 h. Potency, µM (titrated, usually from 46.1 µM), for the others: at the highest dose activity change, negative = cytotoxicity, actives largely listed as cytotoxic. 0.76% of 410,000 active. AID 588856
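HepG2 CAGA-GFP cells (1000/well, DMEM with 1% FBS) received compound, then TGF-beta at 500 pg/mL final, and were incubated 18 hours at 37 degrees C. Viability was read by CellTiter-Glo luminescence. Media-only wells were set as complete cell-killing and DMSO as no toxicity.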
An asterisk follows results filed as active; i = inactive; ? = inconclusive; . = no result shown; [ ] = remark or other dose. Sampled rows, rich in hits. Any-hit rate of the full collection: about 6.6%. The call rests on the fitted dose curve; in most records, active means well fitted curve in the direction sought with a large enough effect; inconclusive means small, poorly fitted or top-dose-only effect, or another doubt; inactive means no such curve, though single readings can be large; an effect the other way counts as inactive or inconclusive. Potency means the concentration at half of the fitted maximal effect.

SMILES	HT1080 IDH1KD tx	KB-V1 MDR tox	KB-3-1 tox	TGFb SMAD3 inh	HT1080NT lethal	HepG2 tox
CC(NCC(O)COc1ccc2ccccc2c1)c1ccccc1 (stereo not given)	13µM*	?	?	?	18µM*	11µM*
CCOC(=O)c1cc(OC(C)=O)c2ccc(OC)c(OC)c2c1	12%	i	?	3%	?	6%
Cc1c(C(=O)NCc2ccc(F)cc2)sc(=O)n1Cc1ccc(C(=O)c2ccccc2)cc1	-16%	10µM*	?	?	-8%	-7%
COc1nc(C)ccc1-c1noc(-c2ccccn2)n1	-17%	12µM*	i	-21%	-30%	-20%
CC(C)n1cc(CN2CCCC(C(=O)Nc3cccc(-c4cc5ccccc5[nH]4)c3)C2)cn1 (stereo not given)	?	?	?	?	21µM*	-103%
COc1ccc(NC(C)=O)cc1NC(=O)C1(c2cccs2)CCOCC1	.	i	i	-14%	.	-11%
CC(=O)C1CCC2C3CCC4=CC(=O)C=CC4(C)C3C(=O)CC12C (stereo not given)	13%	i	i	8%	11%	-2%
O=C(COc1ccc2c(c1)CCC2)N1CCN(c2ccccc2F)CC1	18%	0.0037µM*	i	12%	12%	9%
COc1ccc(N(CC(=O)NCCc2ccccc2)S(=O)(=O)c2ccccc2)c(OC)c1	.	i	i	?	.	-41%
COc1ccc(N2CCc3c(C)nc4c(OC)cc(OC)cc4c32)cc1	23µM*	?	i	-12%	?	-20%
COc1ccccc1-c1cc(C(F)(F)F)nc(S(=O)(=O)CCCC(=O)NCc2ccc(F)cc2)n1	16µM*	i	?	?	9.2µM*	14µM*
Cc1nc2c(sc3nc4c(cc32)COC(C)(C)C4)c(=O)n1CC(=O)NCc1ccco1	?	?	5.2µM*	-16%	7.1µM*	2%
CN(C)c1oc(-c2ccccc2Cl)nc1P(=O)(c1ccccc1)c1ccccc1	-21%	7.3µM*	?	?	-2%	-40%
COc1ccccc1C(=O)Nc1c2c(nn1-c1cccc(C)c1C)CS(=O)(=O)C2	?	?	i	-3%	-1%	-7%
COc1cc(NC(=O)CCn2nc(C)c(S(=O)(=O)N3CCCCC3)c2C)cc(OC)c1OC	.	.	.	22%	.	6%
CCOC(=O)c1c(NC(=O)CSc2cn(CCNC(=O)c3ccc(OC)c(OC)c3)c3ccccc23)sc2c1CCC2	.	i	i	?	.	-4%
Cc1cccc(OC(=O)c2nc(SCc3ccccc3F)ncc2Cl)c1	.	.	.	-10%	.	-14%
Cc1ccc(NC(=O)c2ccc(OC(F)(F)F)cc2)cc1S(=O)(=O)N(C)C	-28%	?	23µM*	?	-24%	-33%
COc1ccc(-c2nc(SCC(=O)Nc3ccc4c(c3)OCCO4)c(-c3ccc(C)cc3)[nH]2)cc1OC	.	i	i	-25%	.	-11%
CC(C)CCSc1nc(N2CCOCC2)c2c(c1C#N)CC(C)(C)OC2	?	8.2µM*	i	-14%	?	2%

Source: PubChem BioAssay
